# Legend:
# Assay in all cases: yeast three-hybrid, YBZ-1, SC-Leu-His + 0.5 mM 3-AT, 4 days
# Conditions in all cases: tags: N-Gal4 AD-HA kept; label: inside an RPR1-promoter hybrid RNA with tandem MS2 sites; ssRNA
# [1] = molecular target: PUM1 PUF domain R1-RTS (Homo sapiens, UniProt Q14671 828-1176, S863R;R864T;Q867S)
# How it was run: (§1)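 A centromeric plasmid in strain YBZ-1 co-expressed Pumilio-1 PUF domain libraries, randomized at the three base-contacting residues of each repeat, with matching RNA elements; the strain carries a LexA–MS2 coat fusion and a HIS3 reporter. After four days on SC-Leu (input) or SC-Leu-His + 0.5 mM 3-AT (selection), the repeat regions were PCR-amplified and Illumina-sequenced. The interaction score is the log change in variant frequency from input to selection, using log2 and a pseudocount of 1 where absent.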
# [2] = molecular target: PUM1 PUF domain R5-RNG (Homo sapiens, UniProt Q14671 828-1176, C1007R;R1008N;Q1011G)
# How it was run: as §1
# [3] = molecular target: PUM1 PUF domain R4-ANC (Homo sapiens, UniProt Q14671 828-1176, N971A;H972N;Q975C)
# Sequence of PUM1 PUF domain R4-ANC (Q14671 828-1176 N971A/H972N/Q975C): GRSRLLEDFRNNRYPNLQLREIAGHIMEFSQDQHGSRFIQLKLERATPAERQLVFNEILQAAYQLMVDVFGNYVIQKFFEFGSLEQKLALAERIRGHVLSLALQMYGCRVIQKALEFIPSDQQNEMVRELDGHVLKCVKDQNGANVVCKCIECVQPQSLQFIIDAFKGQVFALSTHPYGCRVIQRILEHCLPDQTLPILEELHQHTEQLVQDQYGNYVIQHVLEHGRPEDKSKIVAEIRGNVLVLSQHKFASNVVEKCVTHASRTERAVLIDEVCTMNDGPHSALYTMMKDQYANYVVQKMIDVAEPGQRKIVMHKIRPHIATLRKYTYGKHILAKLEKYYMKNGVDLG
# How it was run: as §1
# [4] = molecular target: PUM1 PUF domain R4-CMC (Homo sapiens, UniProt Q14671 828-1176, N971C;H972M;Q975C)
# Sequence of PUM1 PUF domain R4-CMC (Q14671 828-1176 N971C/H972M/Q975C): as the sequence (Q14671 828-1176 N971A/H972N/Q975C) above, with A144C, N145M counted along it
# How it was run: as §1
# [5] = molecular target: PUM1 PUF domain R1-KVI (Homo sapiens, UniProt Q14671 828-1176, S863K;R864V;Q867I)
# Sequence of PUM1 PUF domain R1-KVI (Q14671 828-1176 S863K/R864V/Q867I): as the sequence (Q14671 828-1176 N971A/H972N/Q975C) above, with S36K, R37V, Q40I, A144N, N145H, C148Q counted along it
# How it was run: as §1
# [6] = molecular target: PUM1 PUF domain R2-LFS (Homo sapiens, UniProt Q14671 828-1176, N899L;Y900F;Q903S)
# How it was run: as §1
# [7] = molecular target: PUM1 PUF domain R2-AYW (Homo sapiens, UniProt Q14671 828-1176, N899A;Q903W)
# How it was run: as §1
# [8] = molecular target: PUM1 PUF domain R5-EAE (Homo sapiens, UniProt Q14671 828-1176, C1007E;R1008A;Q1011E)
# How it was run: as §1
# [9] = molecular target: PUM1 PUF domain R5-WHY (Homo sapiens, UniProt Q14671 828-1176, C1007W;R1008H;Q1011Y)
# How it was run: as §1
# [10] = molecular target: PUM1 PUF domain R8-LFK (Homo sapiens, UniProt Q14671 828-1176, N1122L;Y1123F;Q1126K)
# Sequence of PUM1 PUF domain R8-LFK (Q14671 828-1176 N1122L/Y1123F/Q1126K): as the sequence (Q14671 828-1176 N971A/H972N/Q975C) above, with A144N, N145H, C148Q, N295L, Y296F, Q299K counted along it
# How it was run: as §1
# [11] = molecular target: PUM1 PUF domain R7-KPV (Homo sapiens, UniProt Q14671 828-1176, S1079K;N1080P;E1083V)
# Sequence of PUM1 PUF domain R7-KPV (Q14671 828-1176 S1079K/N1080P/E1083V): as the sequence (Q14671 828-1176 N971A/H972N/Q975C) above, with A144N, N145H, C148Q, S252K, N253P, E256V counted along it
# How it was run: as §1
sequence,measurement,setting,value
GGCUAGAACUAGUGGAUCCCCCGGCGCCCGGCGGCUCGAGCCCGGGUAAGUGUAAAUCGUCUGCAUGCCGCCGGGCGCCAUGCCUGCAGGUCGACUCUAGAAAACAUG,binding signal,[1],4.45 log2 enrichment (interaction score)
GGCUAGAACUAGUGGAUCCCCCGGCGCCCGGCGGCUCGAGCCCGGGUAAGUGUUAAUAGUCUGCAUGCCGCCGGGCGCCAUGCCUGCAGGUCGACUCUAGAAAACAUG,binding signal,[2],4.63 log2 enrichment (interaction score)
GGCUAGAACUAGUGGAUCCCCCGGCGCCCGGCGGCUCGAGCCCGGGUAAGUGUACAUAGUCUGCAUGCCGCCGGGCGCCAUGCCUGCAGGUCGACUCUAGAAAACAUG,binding signal,[3],2.65 log2 enrichment (interaction score)
same,binding signal,[4],2.87 log2 enrichment (interaction score)
GGCUAGAACUAGUGGAUCCCCCGGCGCCCGGCGGCUCGAGCCCGGGUAAGUGUAUAUAGUCUGCAUGCCGCCGGGCGCCAUGCCUGCAGGUCGACUCUAGAAAACAUG,binding signal,[3],4.27 log2 enrichment (interaction score)
same,binding signal,[4],5.2 log2 enrichment (interaction score)
GGCUAGAACUAGUGGAUCCCCCGGCGCCCGGCGGCUCGAGCCCGGGUAAGUGUAAAUUGUCUGCAUGCCGCCGGGCGCCAUGCCUGCAGGUCGACUCUAGAAAACAUG,binding signal,[1],4.22 log2 enrichment (interaction score)
same,binding signal,[5],4.79 log2 enrichment (interaction score)
GGCUAGAACUAGUGGAUCCCCCGGCGCCCGGCGGCUCGAGCCCGGGUAAGUGUCAAUAGUCUGCAUGCCGCCGGGCGCCAUGCCUGCAGGUCGACUCUAGAAAACAUG,binding signal,[2],2.64 log2 enrichment (interaction score)
GGCUAGAACUAGUGGAUCCCCCGGCGCCCGGCGGCUCGAGCCCGGGUAAGUGUAAAAAGUCUGCAUGCCGCCGGGCGCCAUGCCUGCAGGUCGACUCUAGAAAACAUG,binding signal,[6],3.97 log2 enrichment (interaction score)
same,binding signal,[7],3.05 log2 enrichment (interaction score)
GGCUAGAACUAGUGGAUCCCCCGGCGCCCGGCGGCUCGAGCCCGGGUAAGUGUGAAUAGUCUGCAUGCCGCCGGGCGCCAUGCCUGCAGGUCGACUCUAGAAAACAUG,binding signal,[8],3.11 log2 enrichment (interaction score)
same,binding signal,[9],5.78 log2 enrichment (interaction score)
GGCUAGAACUAGUGGAUCCCCCGGCGCCCGGCGGCUCGAGCCCGGGUAAGCGUAAAUAGUCUGCAUGCCGCCGGGCGCCAUGCCUGCAGGUCGACUCUAGAAAACAUG,binding signal,[10],5.27 log2 enrichment (interaction score)
GGCUAGAACUAGUGGAUCCCCCGGCGCCCGGCGGCUCGAGCCCGGGUAAGUUUAAAUAGUCUGCAUGCCGCCGGGCGCCAUGCCUGCAGGUCGACUCUAGAAAACAUG,binding signal,[11],4.82 log2 enrichment (interaction score)
